For one assay, the target named is PRR3. Kind of assay: pooled miR-30 sensor sort-seq; sequence = guide strand. As to conditions: shRNA.
Take TGATCCTGGAGGACCTCTGTGA: the sensor-assay potency score (higher = more potent) is -0.51.

Sequence TCTGCATTGACTCCCCACCAAC yielded a sensor-assay potency score (higher = more potent) of -1.61.

Take TTGTCTTCCATAACCTGGGGGT: the sensor-assay potency score (higher = more potent) is -0.114.

As to TTTGTCTTCCATAACCTGGGGG, the sensor-assay potency score (higher = more potent) came out at 0.295.

On to TCCTTGTGAAAGCTTCCCCTGG, for which the sensor-assay potency score (higher = more potent) was -1.31.

As for TTGATAAGAGACCAGCTTTTGA, the sensor-assay potency score (higher = more potent) is -1.38.

As to TCGAGGGTTTCTCTGTTCCTTG, the sensor-assay potency score (higher = more potent) was -0.785.

For TTTTTGGCAAAATGTCGGCAGA, the sensor-assay potency score (higher = more potent) is -1.27.

TAGGAAGTAACTCTGCACCAGT yielded a sensor-assay potency score (higher = more potent) of -0.0951.

Regarding TTCTTGATAAGAGACCAGCTTT, the sensor-assay potency score (higher = more potent) is -0.745.

Sequence TCAGTGGTCCCCTTGATCCTGG returned a sensor-assay potency score (higher = more potent) of -0.862.

In turn, TAACTCTGCACCAGTCACCCAA returned a sensor-assay potency score (higher = more potent) of -0.887.

The next assay addresses PRR5. Described as above. To be noted: shRNA.
Sequence TCTAGCTTCACACTGAGGGTGA displayed a sensor-assay potency score (higher = more potent) of 0.389.

TAGTCCTCAGTCACGCCCCTGG returned a sensor-assay potency score (higher = more potent) of -0.743.

TTCTGTCCCTCATAGAAGCGAA gave a sensor-assay potency score (higher = more potent) of -1.06.

Turning to TGGTCCACCAGGTTCTCCGGGC, the sensor-assay potency score (higher = more potent) is -0.928.

Consider ATCTCCGACACAGAGTGCCTGC, for which the sensor-assay potency score (higher = more potent) was -0.984.

As for TCGTGGGGTACAGTCTGCTGGG, the sensor-assay potency score (higher = more potent) was -0.767.

As to TCACTGAAGAAGAAGTCCCAGG, the sensor-assay potency score (higher = more potent) was -0.956.

Sequence ATCCTCTAGCTTCACACTGAGG yielded a sensor-assay potency score (higher = more potent) of -1.85.

With TAGCTTCACACTGAGGGTGATG, the sensor-assay potency score (higher = more potent) is -1.08.

In turn, TTGTGGATGCTGTTCCAGGTGG came in with a sensor-assay potency score (higher = more potent) of -1.05.

TGTTGTAGCTCTTGGAGCGCAC yielded a sensor-assay potency score (higher = more potent) of -0.639.

With TTCAGAATCCGAGTCCACGGAC, the sensor-assay potency score (higher = more potent) is -1.2.

Another assay concerns the target PRRX2. Described as above. To be noted: shRNA.
TTTCTATTGCTGTCCACCCAGG returned a sensor-assay potency score (higher = more potent) of -1.08.

TAGGACTTGAGCAGCGAGGCAG returned a sensor-assay potency score (higher = more potent) of -0.751.

As to TAGGGTGGCACTGTGCTGTAGG, the sensor-assay potency score (higher = more potent) is 0.726.

As to TCGCTGAGGTTGACGCGCCGGG, the sensor-assay potency score (higher = more potent) is -1.

Regarding TTGGCCTTGAGACGGAGGCTGG, the sensor-assay potency score (higher = more potent) is -0.803.

TAGGGGGACGAGGCTGTCCAGG had a sensor-assay potency score (higher = more potent) of -1.31.

As for TTCTTCTTCCGCTTGGCGGCGC, the sensor-assay potency score (higher = more potent) was -0.268.

Turning to TTCCTGCGGAACTTGGCGCGGC, the sensor-assay potency score (higher = more potent) is -0.664.

Regarding TTGAGCAGCGAGGCAGAGCGGC, the sensor-assay potency score (higher = more potent) was -1.11.

ATAATCTGGACTCAGGGCGGTG yielded a sensor-assay potency score (higher = more potent) of -1.16.

Sequence TTTTCTATTGCTGTCCACCCAG had a sensor-assay potency score (higher = more potent) of -0.328.

TTGGTTTTAATACACAAACTAA gave a sensor-assay potency score (higher = more potent) of -1.05.

The values are drawn from the OligoGym collection.
Further: reference of the scale not given here.
